HT1080 IDH1KD tx: HT-1080 IDH1 knockdown cell toxicity (counter line). HT-1080 IDH1 knockdown viability, ATP luminescence, 48 h. Potency, µM (highest dose often 46.1 µM), for inactives: at the highest dose activity, negative = toxicity, usual class: cytotoxic. actives 2% (n = 360,000). AID 686971;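 note: potency is the fitted concentration of half-maximal effect; 0% = DMSO wells and -100% = cell-free medium wells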
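Knockdown cells (IDH1KD HT-1080) received compounds 2 h after plating at 750 cells/well and were kept 48 h at 37 °C in 5% FBS RPMI. A CellTiter-Glo luminescence read gave % activity for curve fitting.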
DT40 TDP1 no CPT: qHTS for Inhibitors of human tyrosyl-DNA phosphodiesterase 1 (TDP1): qHTS in cells in absence of CPT; actives 15% (n = 420,000); AID 686978, 2013; Potency, µM (doses to about 46.2 µM), for the others: at the highest dose activity change, negative = growth inhibition, usual class: inhibitors; DT40 Tdp1-/- hTDP1 cells, no CPT, ATP luminescence, 48 h; note: potency is the fitted concentration of half-maximal effect; nearly all actives have a fitted effect of over 55% in size
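Readout: luminescence from CellTiter-Glo after 30 min in the dark at RT. Cells: DT40 Tdp1-/- with stable hTDP1, 400/well. Exposure: compounds alone, ≥48 hr, 37 °C.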
ELG1 DNA repair: inhibitors of ELG1-dependent DNA repair in HEK293T cells | actives 2.3% (n = 330,000) | HEK293T ELG1-luciferase reporter, luminescence, 16 h; DNA damage induced by 5-fluorouridine | AID 504467 | Potency, µM (doses to about 46.1 µM), for the others: at the highest dose activity change, negative = inhibition, actives largely listed as inhibitors; note: potency is the fitted concentration of half-maximal effect; nearly all actives have a fitted effect of over 55% in size
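In this reporter screen, reduction of luminescence relative to DMSO vehicle indicated activity. Compounds and 5-fluorouridine were added together to 2,000 cells per well, incubated for 16 hr at 37 °C, then developed with ONE-Glo.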
HT1080NT lethal: kills 2HG-producing HT-1080-NT fibrosarcoma cells; Potency, µM (series often up to 46.1 µM), for inactives: at the top dose activity, negative = less viability, actives largely listed as cytotoxic; HT-1080-NT fibrosarcoma viability, CellTiter-Glo ATP luminescence, 48 h; actives 1.6% (n = 360,000);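 note: NT is the 2HG producing partner of a matched IDH1 knockdown line; potency is the fitted concentration of half-maximal effect; 0% = DMSO-treated cells and -100% = media-only wells without cells; nearly all actives have a fitted effect of over 55% in size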
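HT-1080-NT fibrosarcoma cells (2HG-overproducing), 750 cells/well in RPMI with 5% FBS, dosed after 2 h and incubated 48 h at 37C. CellTiter-Glo luminescence normalized to DMSO and no-cell wells; concentration-response curves fitted and classed.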
DT40 TDP1 CPT: DT40-hTDP1 cell growth loss with CPT. chicken DT40 Tdp1-/-;hTDP1 cells + 20 nM CPT, ATP luminescence, 48 h. Potency, µM (titrated, usually from 46.2 µM), inactives show at the highest dose activity change, negative = growth inhibition, actives largely listed as inhibitors. actives 12% (n = 420,000). AID 686979; note: potency is the fitted concentration of half-maximal effect; nearly all actives have a fitted effect of over 55% in size
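Chicken DT40 Tdp1-/- cells stably complemented with human TDP1 were seeded at 400 cells/well in medium containing 20 nM camptothecin, exposed to pin-transferred compounds, and grown at 37 °C for at least 48 hr. Viability was read as ATP luminescence.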
IL-1B inflam inh: inhibitors of inflammasome signaling (IL-1 beta secretion); actives 4.7% (n = 360,000); activity change, % at 57.5 µM; AID 743279; THP-1 LPS/ATP IL-1B secretion, AlphaLISA, 16 h; stronger effect = lower value; in the data active = activity change below about -50%; inconclusive = mostly about -30% to -49%
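Secreted IL-1B measured by AlphaLISA bead assay after 16 h compound exposure of THP-1 cells; compounds (final up to 57.5 uM) added 1 h before LPS (250 ng/mL) and ATP (1.25 mM) stimulation; lower signal means less secretion.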
* hit, by the source's call; ? = inconclusive; . = no result given; [ ] = another dose, or the depositor's remark. Most compounds without a hit are left out; they make up all but 19% or so of the library. Unless noted, calls come from the whole dose curve; as a rule, active = well fitted curve in the direction sought with a large enough effect; inconclusive = small, poorly fitted or top-dose-only effect, or another doubt; inactive = no such curve, though single readings can be large; an effect the other way counts as inactive or inconclusive. Unless noted, % is set by controls: 0 for no effect and ±100 for the full control effect.

SMILES	HT1080 IDH1KD tx	DT40 TDP1 no CPT	ELG1 DNA repair	HT1080NT lethal	DT40 TDP1 CPT	IL-1B inflam inh
c1ccc2c(N3CCOCC3)nc(-c3ccncc3)nc2c1	-7.4%[9.24 µM]	14.6µM*	6.51µM*	-27.6%	?	?
Cc1ccc(NC(=O)C(=O)NCCN2CCN(C(=O)C(c3ccccc3)c3ccccc3)CC2)cc1	13.8%	18.4µM*	?	2.0%	18.4µM*	?
CCCCCCNC(=O)N[C@@H](C(=O)NCCC[C@H]1CN2C(=NC[C@@H]2Cc2ccccc2)N1CCc1cccc(OC)c1)C(C)C	-1.9%	4.61µM*	?	0.0%	4.11µM*	-90.7*
COc1cccc(N2CCN(C(=O)c3cc4c(=O)n(Cc5ccco5)ccc4nc3C)CC2)c1	.	16.4µM*	.	.	16.4µM*	.
CC(=O)Nc1c(C)nn(-c2ccccc2)c1N1CCC(C(=O)Nc2ccc(F)cc2Cl)CC1	.	-27.8%	.	.	-14.7%	.
COc1ccccc1OCc1ccc(C(=O)Nc2ccncc2)o1	?	20.6µM*	?	-8.7%	?	-19.1
CN(CCO)c1cc(Sc2nc3ccccc3s2)c2nonc2c1[N+](=O)[O-]	5.01µM*	1.84µM*	16.4%	6.31µM*	2.06µM*	-16.8
CC(=O)Nc1ccc(S(=O)(=O)N2CCN=C2SCc2ccccc2C)cc1	-2.2%	16.4µM*	-10.1%	-3.5%	?	-2.7
Cc1ccc(C)c(NC(=O)C2CCCN2C(=O)NC2CCCCC2)c1 (centres undefined)	6.7%	2.6%	-0.3%	6.2%	9.1%	48.4
CN(C)c1cccc(CNC(=O)c2ccc3sc([C@@H]4O[C@H](CO)[C@H](O)[C@H](O)[C@H]4O)nc3c2)c1	15.1%	-8.3%	.	12.1%	2.0%	-9.5
CCCCOc1ccc(C2=NC(c3cccs3)=Nc3ccc(OC)cc3N2)cc1	.	?	.	.	-25.8%	.
C[C@@H]1CN([C@@H](C)CO)C(=O)c2c(c3ccccc3n2C)-c2ccccc2CO[C@H]1CN(C)C(=O)[C@H](Cc1ccccc1)N(C)C	-25.1%	20.6µM*	.	?	?	-10.8
COc1ccc(C(c2c(NC(C)=O)sc3c2CCCC3)N2CCN(CCO)CC2)cc1OC (centres undefined)	-0.6%	-26.4%	?	-1.1%	-17.7%	-14.1
Cc1cccc(NC(=O)CSc2nnc(-c3ccco3)c(-c3ccco3)n2)c1	-8.3%	18.4µM*	-0.4%	-5.3%	?	-94.3*
CC(C)C[C@H]1CN([C@@H](CC(C)C)CN2CCCC2CN2C(=S)NC[C@@H]2Cc2ccc(O)cc2)C(=S)N1CCc1ccccc1 (some centres undefined)	?	?	.	-29.8%	?	-5.6
NCc1csc(Nc2ccc(C(=O)c3ccccc3)cc2)n1	?	1.03µM*	.	?	0.92µM*	-8.5
CCOC(=O)N1CCc2c(sc(NC(=O)Cc3ccccc3)c2C(=O)c2ccc(OC)cc2)C1	-19.9%	25.9µM*	?	-24.0%	?	-6.6
COc1cc(/C(C)=N/NC(=S)NC(C)C)cc(OC)c1OC	-10.2%	1.16µM*	?	-4.4%	1.3µM*	?
COc1ccc(N2C(=O)CSC23C(=O)N(Cc2cccc(C(F)(F)F)c2)c2ccccc23)cc1 (centres undefined)	.	14.6µM*	.	.	?	.
CC(=O)N1CCCc2cc(S(=O)(=O)NCc3cccc(C)c3)ccc21	.	20.6µM*	.	.	?	.
O=C(O)c1ccc(N=NNc2cccc([N+](=O)[O-])c2)cc1	-14.8%	?	?	1.9%	1.3%	-1.8
O=C(O)C(CCc1ccccc1)N1CCOCC1 (centres undefined)	-3.2%	?	.	-1.2%	-13.1%	-21.3
CCOC(=O)c1cc2cc(OC)ccc2n1C1CCN(CCc2ccccc2)CC1	18.4µM*	?	.	?	?	-9.5
COc1ccc2nc(NC(=O)c3ccoc3C)sc2c1	11.2µM*	?	?	10µM*	?	-9.2
Cc1cccc(NC(=O)c2ccc([N+](=O)[O-])cc2Cl)n1	15.7%	?	6.2%	12.7%	?	-4.2
SMILES	HT1080 IDH1KD tx	DT40 TDP1 no CPT	ELG1 DNA repair	HT1080NT lethal	DT40 TDP1 CPT	IL-1B inflam inh
CC(C)(C)OC(=O)N1CCC(c2c(C(=O)NCc3ccco3)cnn2-c2ccc(F)cc2F)CC1	.	?	.	.	23.1µM*	.
CCOc1ccc(-n2nc3cc(C)c(NC(=O)c4cc(OCC)c(OCC)c(OCC)c4)cc3n2)cc1	.	-1.7%	.	.	-2.5%	.
CCOC(=O)c1c(C)[nH]c(C)c1S(=O)(=O)N1CCC(C(=O)N2CCN(c3cccc(C)c3)C(C)C2)CC1 (centres undefined)	.	?	.	.	23.1µM*	.
COc1ccccc1OCCOCCOc1c(C)cc(C)cc1Br	10.6%	23.1µM*	-4.8%	4.1%	?	-2.4
COc1cc(CNC2CCCCCC2)cc(OC)c1O	6.1%	-7.9%	8.3%	5.4%	0.8%	7.7
C[C@@]12CCC=C[C@H]1[C@H](c1ccc(/C=C/c3ccccc3)cc1F)N(Cc1ccccc1)C2=O	?	20.6µM*	-0.2%	?	14.6µM*	-18.6
Cc1cccc(N2CCN(C(=O)c3ccc4c(c3)OCCO4)CC2)c1C	-15.3%	?	-4.8%	0.0%	?	-9.9
CCCCC(=O)NC1(C(F)(F)F)C(=O)Nc2c1c(=O)[nH]c(=O)n2-c1ccc(F)cc1 (centres undefined)	.	-1.4%	.	.	2.1%	.
CCOCCn1c(C)c(C(=O)OCC)c2cc(O)c3ccccc3c21	6.8%	?	8.7%	0.2%	?	0.0
Cc1ccn2c(NC3CCCCC3)c(C)nc2c1	?	-14.4%	-8.5%	?	?	-4.6
COc1cccc(CNC(=O)CN2C(=O)COc3ccc(S(=O)(=O)Nc4ccccc4)cc32)c1	.	-28.8%	.	.	?	.
COc1ccccc1N1CCN(C(=O)c2cc3c(=O)n(Cc4cccnc4)ccc3nc2C)CC1	.	-6.4%	.	.	-0.6%	.
CCCCn1nc2cc(C(=O)NCC34CC5CC(CC(C5)C3)C4)ccc2c1OCC	-4.0%	16.4µM*	?	-20.5%	?	-23.2
COc1cccc(CNC(=O)c2c(OC)cc(=O)n3c2CCN(C(=O)c2cc(C)ccc2C)CC3)c1	.	-2.8%	.	.	14.4%	.
Cc1nn(C)c(C)c1NS(=O)(=O)c1ccc(N2CCCC2=O)cc1	?	16.4µM*	?	-29.4%	18.4µM*	-56.6*
CNc1n[nH]c(=S)s1	20.4%	-9.7%	-1.3%	11.9%	4.6%	20.0
Nc1nc2cc(S(=O)(=O)NC3=NCCCCC3)ccc2s1	1.9%	13µM*	-0.5%	21.7%	14.6µM*	?

Source: PubChem (National Center for Advancing Translational Sciences (NCATS))
